# PubChem BioAssay (NCI)
# Values joined by “and” are separate entries in the source; they are usually repeats but may differ in a detail not shown here. Equal entries are not always repeated. Compounds without any hit were thinned out: in the full panel of roughly 79,000, 15% have a hit. Unmarked numbers belong to inactive results. Active and inactive are the calls of the source. No stated cut-off is given here; in the data, active means growth inhibition above about 70%; inactive means the rest.
# Assay: NCI Yeast Anticancer Drug Screen. Data for the rad50 strain (AID 155);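 further: 0% = growth of vehicle-only cultures of the same strain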
# Settings: S. cerevisiae rad50 strain growth inhibition; at 50.0 µM; active compounds read high
# In short: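 Relative growth inhibition (compound vs vehicle) was measured in yeast with a defined repair-gene alteration.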
row,SMILES,growth inhibition
1,CC(=O)OCC(OC(C)=O)C(OC(C)=O)C(OC(C)=O)C(COC(C)=O)OC(C)=O (stereo not given),-27.2% and -22.9% and -9.4%
2,CCCC/C=C1/CCC(CN(C)C)C1=O (stereo not given),51.9%
3,CCN1CCC(O)(/C=C/c2ccccc2C)C(C(=O)/C=C/c2ccccc2C)C1 (stereo not given),94.4% (active)
4,Cc1c(Cl)ccc2c(C(O)CNCc3ccccc3)cc(-c3ccc(Cl)cc3)nc12 (stereo not given),98.5% (active)
5,NC1c2ccccc2-c2ccc([N+](=O)[O-])cc21 (stereo not given),40%
6,CN(C(=O)c1ccccc1)C1(COC(=O)c2ccccc2)CCCCC1,16.1%
7,CCOC(=O)Nc1cc2c(cc1Br)-c1ccccc1C2O (stereo not given),10%
8,O=C(/C=C(/Nc1ccccc1)C(=O)c1ccccc1)c1ccccc1,30.6%
9,Clc1ccc([I+]c2cccs2)cc1,98% (active)
10,Oc1ccc(Cc2cccc(Br)c2)c(O)c1,99.3% (active)
11,Cc1cc(C)nc(CCSS(=O)(=O)O)c1,12.7%
12,CC1(C)OC2C(COC(c3ccccc3)(c3ccccc3)c3ccccc3)OC(n3cnc4c(N)ncnc43)C2O1 (stereo not given),64.9%
13,Oc1ccc(N=Nc2ccccc2)c(O)c1.Oc1ccc(N=Nc2ccccc2)c(O)c1.[Cu],98.1% (active)
14,O=C(N/C(=C\c1ccc2c(c1)OCO2)c1nc2ccccc2s1)c1ccccc1,97% (active)
15,CC1=C(C(=O)Nc2ccccc2C)C(c2ccccc2F)C(C(=O)Nc2ccccc2C)=C(C)N1,29.6%
16,CC(=O)Oc1c2c(c(OC(C)=O)c3c1n(C(C)=O)c1ccccc1n3C(C)=O)n(C(C)=O)c1ccccc1n2C(C)=O,78.2% (active)
17,OCC(O)C(O)C(O)C(O)C(SCc1ccccc1)SCc1ccccc1 (stereo not given),9.5% and -3.9% and -5.4%
18,CCOc1c(N=Nc2ccc(Cl)cc2)c(-c2ccccc2)nn1C(N)=S,93.4% (active)
19,CC(=O)N(C1=CC(=O)c2ccccc2C1=O)c1ccc(Cl)cc1,96.7% (active)
20,O=C(C1=Cc2ccccc2OC1)N1CCN(c2cccc(Cl)c2)CC1,49.3%
21,Oc1c(Cl)ccc2cccnc12,92% (active)
22,COc1ccc2c(Cc3cc(Cl)ccc3O)cncc2c1O,50.1%
23,CC(CCOP(=O)(O)OCCC(C)CC(C)(C)C)CC(C)(C)C (stereo not given),11.8%
24,CC(C)(C)C(=O)CC(=O)C(F)(F)C(F)(F)C(F)(F)F.[Ag],91.8% (active)
25,Cc1ccc(S(=O)(=O)Nn2c(S)c(C#N)c(-c3ccc([N+](=O)[O-])cc3)c(C#N)c2=O)cc1,49.6%
26,COC1=C(/C(=N/Nc2ccc([N+](=O)[O-])cc2[N+](=O)[O-])c2ccccc2)COC1=O,17.1%

# Assay: NCI Yeast Anticancer Drug Screen. Data for the mec2-1 strain (AID 157)
# Settings: S. cerevisiae mec2-1 strain, at 5.0 µM (retest, dose inferred, filed as 0.5), active compounds read high
# In short: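 Mutant yeast (mec2-1) grown with compound; growth inhibition relative to vehicle control reported.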
row,SMILES,growth inhibition
1,CC(=O)OC1=CC2=CCC3C(CCC4(C)C(C(C)=O)CCC34)C2(C)CC1 (stereo not given),-6%
2,CCN1CCC(O)(/C=C/c2ccccc2C)C(C(=O)/C=C/c2ccccc2C)C1 (stereo not given),-2%
3,Cc1c(Cl)ccc2c(C(O)CNCc3ccccc3)cc(-c3ccc(Cl)cc3)nc12 (stereo not given),58%
4,COc1ccc(C2CC(c3c(O)ccc4ccccc34)=NN2)cc1OC (stereo not given),-3%
5,O=c1[nH]c2c([N+](=O)[O-])cc(Cl)cc2nc1/C=C(\O)c1ccco1,-5%
6,CN(C(=O)c1ccccc1)C1(COC(=O)c2ccccc2)CCCCC1,-28%
7,CCOC(=O)Nc1cc2c(cc1Br)-c1ccccc1C2O (stereo not given),-3%
8,Nc1ccc2[nH]c3ccccc3c2c1,0%
9,CCCCCCC(C)S(=O)(=O)c1ccc(C)cc1 (stereo not given),14%
10,COC(=O)/C(=C/C=C(c1ccccc1)c1ccccc1)N(C(C)=O)C(C)=O,2%
11,O=C(NNc1nc(-c2ccccc2)cs1)C(F)(F)F,74% (active)
12,Nc1nc(-c2ccc(Cl)cc2)cs1,4%
13,CC1(C)OC2C(COC(c3ccccc3)(c3ccccc3)c3ccccc3)OC(n3cnc4c(N)ncnc43)C2O1 (stereo not given),19%
14,COC(=O)/C=N/O,-9%
15,C=CCCCCO/N=C/c1c2c(O)c3c(O)c(C)c4c(c3c1O)C(=O)C(C)(O/C=C/C(OC)C(C)C(OC(C)=O)C(C)C(O)C(C)C(O)C(C)/C=C/C=C(\C)C(=O)N2)O4 (stereo not given),44%
16,C=C1C[C@H](O)[C@H]2C(C[Se]c3ccccc3)C(=O)O[C@@H]2[C@H]2[C@H](C)C(O)C[C@@H]12 (stereo not given in full),2%
17,COC(=O)CCC(NC(=S)N/N=C(\C)c1cnc2ccccc2n1)C(=O)OC (stereo not given),1%
18,CC(=O)Oc1c2c(c(OC(C)=O)c3c1n(C(C)=O)c1ccccc1n3C(C)=O)n(C(C)=O)c1ccccc1n2C(C)=O,42%
19,Oc1c(Cl)ccc2cccnc12,98% (active)
20,COc1ccc2c(Cc3cc(Cl)ccc3O)cncc2c1O,-8%
21,CCCCCCCCCCCC1=NCC(C)N1 (stereo not given),2%
22,c1ccc2c(B(c3cccc4ccccc34)c3cccc4ccccc34)cccc2c1,14%
23,Cc1ccc(S(=O)(=O)Nn2c(S)c(C#N)c(-c3ccc([N+](=O)[O-])cc3)c(C#N)c2=O)cc1,8%
24,COC1=C(/C(=N/Nc2ccc([N+](=O)[O-])cc2[N+](=O)[O-])c2ccccc2)COC1=O,0%
